# Tests used:
# [1] = target: Mitogen-activated protein kinase 3 (Homo sapiens) (UniProt P27361); settings: at 1 µM;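 note: values are mean percent inhibition of MAPK3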
# [2] = target: SRSF protein kinase 3 (Homo sapiens) (UniProt Q9UPE1); settings: at 0.1 µM
# [3] = target: SRSF protein kinase 3 (Homo sapiens) (UniProt Q9UPE1); settings: at 1 µM
# [4] = target: Mitogen-activated protein kinase 14 (Homo sapiens) (UniProt Q16539); settings: at 0.1 µM
# [5] = target: Mitogen-activated protein kinase 14 (Homo sapiens) (UniProt Q16539); settings: at 1 µM
# [6] = target: Mitogen-activated protein kinase 11 (Homo sapiens) (UniProt Q15759); settings: at 0.1 µM
# [7] = target: Mitogen-activated protein kinase 11 (Homo sapiens) (UniProt Q15759); settings: at 1 µM
# [8] = target: T1, Mitogen-activated protein kinase 13 (Homo sapiens) (UniProt O15264); settings: at 0.1 µM
# T1 sequence (whole entry): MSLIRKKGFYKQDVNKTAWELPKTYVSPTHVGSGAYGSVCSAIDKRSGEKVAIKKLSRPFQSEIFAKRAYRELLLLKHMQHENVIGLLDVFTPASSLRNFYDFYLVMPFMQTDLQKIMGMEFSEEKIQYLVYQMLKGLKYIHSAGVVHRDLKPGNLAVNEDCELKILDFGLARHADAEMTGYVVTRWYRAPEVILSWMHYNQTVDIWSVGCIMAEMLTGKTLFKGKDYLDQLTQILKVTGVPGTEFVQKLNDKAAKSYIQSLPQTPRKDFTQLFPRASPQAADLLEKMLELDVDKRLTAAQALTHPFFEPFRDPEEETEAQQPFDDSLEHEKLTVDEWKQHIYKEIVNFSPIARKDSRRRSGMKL
# [9] = target: T1, Mitogen-activated protein kinase 13 (Homo sapiens); settings: at 1 µM
# [10] = target: T2, Mitogen-activated protein kinase 12 (Homo sapiens) (UniProt P53778); settings: at 0.1 µM
# T2 sequence (whole entry): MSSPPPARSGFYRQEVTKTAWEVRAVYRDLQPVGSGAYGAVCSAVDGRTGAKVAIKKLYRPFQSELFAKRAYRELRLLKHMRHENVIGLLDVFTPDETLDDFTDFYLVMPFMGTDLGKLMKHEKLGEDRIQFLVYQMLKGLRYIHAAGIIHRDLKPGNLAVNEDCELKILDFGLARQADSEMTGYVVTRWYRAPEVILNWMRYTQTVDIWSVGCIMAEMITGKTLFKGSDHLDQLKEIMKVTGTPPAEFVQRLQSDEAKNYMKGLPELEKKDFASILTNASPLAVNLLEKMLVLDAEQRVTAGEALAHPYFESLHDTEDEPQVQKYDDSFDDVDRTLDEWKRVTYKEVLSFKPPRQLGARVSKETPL
# [11] = target: T2, Mitogen-activated protein kinase 12 (Homo sapiens); settings: at 1 µM
# [12] = target: SRSF protein kinase 1 (Homo sapiens) (UniProt Q96SB4); settings: at 0.1 µM
# [13] = target: SRSF protein kinase 1 (Homo sapiens) (UniProt Q96SB4); settings: at 1 µM
# [14] = target: Phosphatidylinositol 4,5-bisphosphate 3-kinase catalytic subunit alpha isoform (Homo sapiens) (UniProt P42336); settings: at 0.1 µM
# [15] = target: Phosphatidylinositol 4,5-bisphosphate 3-kinase catalytic subunit alpha isoform (Homo sapiens) (UniProt P42336); settings: at 1 µM
# [16] = target: T3, Phosphatidylinositol 4,5-bisphosphate 3-kinase catalytic subunit delta isoform (Homo sapiens) (UniProt O00329); settings: at 0.1 µM
# T3 sequence (whole entry): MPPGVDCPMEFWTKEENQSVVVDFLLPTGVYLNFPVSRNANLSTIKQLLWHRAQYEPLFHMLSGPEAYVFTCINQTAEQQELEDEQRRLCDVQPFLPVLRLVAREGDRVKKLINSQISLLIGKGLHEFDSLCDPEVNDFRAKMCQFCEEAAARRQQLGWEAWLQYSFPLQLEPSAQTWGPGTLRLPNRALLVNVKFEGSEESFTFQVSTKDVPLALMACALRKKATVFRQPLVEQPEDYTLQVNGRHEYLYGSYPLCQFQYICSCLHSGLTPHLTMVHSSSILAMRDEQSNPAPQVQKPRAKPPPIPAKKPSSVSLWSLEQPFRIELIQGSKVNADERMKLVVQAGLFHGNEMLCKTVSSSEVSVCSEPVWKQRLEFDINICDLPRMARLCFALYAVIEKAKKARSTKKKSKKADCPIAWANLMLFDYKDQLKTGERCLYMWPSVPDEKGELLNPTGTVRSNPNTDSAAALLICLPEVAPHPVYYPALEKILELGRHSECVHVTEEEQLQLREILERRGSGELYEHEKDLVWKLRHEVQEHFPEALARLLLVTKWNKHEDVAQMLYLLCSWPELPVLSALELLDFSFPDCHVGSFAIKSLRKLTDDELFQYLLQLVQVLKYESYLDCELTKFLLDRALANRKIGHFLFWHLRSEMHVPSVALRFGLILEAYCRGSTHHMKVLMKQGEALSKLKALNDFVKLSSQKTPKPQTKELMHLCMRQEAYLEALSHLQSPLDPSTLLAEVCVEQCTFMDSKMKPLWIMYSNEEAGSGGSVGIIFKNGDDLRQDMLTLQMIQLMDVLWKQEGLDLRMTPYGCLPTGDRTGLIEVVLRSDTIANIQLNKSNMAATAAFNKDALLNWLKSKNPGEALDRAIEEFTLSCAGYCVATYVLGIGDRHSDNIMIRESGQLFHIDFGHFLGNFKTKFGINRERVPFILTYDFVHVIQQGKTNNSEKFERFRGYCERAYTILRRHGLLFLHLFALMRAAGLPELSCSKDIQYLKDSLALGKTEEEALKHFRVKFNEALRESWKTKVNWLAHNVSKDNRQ
# [17] = target: T3, Phosphatidylinositol 4,5-bisphosphate 3-kinase catalytic subunit delta isoform (Homo sapiens); settings: at 1 µM
# [18] = target: Phosphatidylinositol 4-kinase beta (Homo sapiens) (UniProt Q9UBF8); settings: at 0.1 µM
# [19] = target: Phosphatidylinositol 4-kinase beta (Homo sapiens) (UniProt Q9UBF8); settings: at 1 µM
# [20] = target: Sphingosine kinase 1 (Homo sapiens) (UniProt Q9NYA1); settings: at 0.1 µM;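 note: mean percent inhibition of SPHK1 activity, measured within the GSK PKIS screening panel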
# Chain of Sphingosine kinase 1 (Homo sapiens) (Q9NYA1 whole entry): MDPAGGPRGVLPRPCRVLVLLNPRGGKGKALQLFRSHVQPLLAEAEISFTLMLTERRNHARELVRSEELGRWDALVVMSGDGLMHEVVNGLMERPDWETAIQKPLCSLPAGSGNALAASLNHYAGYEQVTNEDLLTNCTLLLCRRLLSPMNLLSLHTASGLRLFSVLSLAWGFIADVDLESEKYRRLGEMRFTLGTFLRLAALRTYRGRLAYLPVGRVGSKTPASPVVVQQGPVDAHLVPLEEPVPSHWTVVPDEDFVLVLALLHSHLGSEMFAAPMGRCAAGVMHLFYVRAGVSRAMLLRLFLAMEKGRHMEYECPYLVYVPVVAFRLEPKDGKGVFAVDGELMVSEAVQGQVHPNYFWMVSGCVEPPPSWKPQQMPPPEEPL
# Chain of SRSF protein kinase 1 (Homo sapiens) (Q96SB4 whole entry, canonical isoform): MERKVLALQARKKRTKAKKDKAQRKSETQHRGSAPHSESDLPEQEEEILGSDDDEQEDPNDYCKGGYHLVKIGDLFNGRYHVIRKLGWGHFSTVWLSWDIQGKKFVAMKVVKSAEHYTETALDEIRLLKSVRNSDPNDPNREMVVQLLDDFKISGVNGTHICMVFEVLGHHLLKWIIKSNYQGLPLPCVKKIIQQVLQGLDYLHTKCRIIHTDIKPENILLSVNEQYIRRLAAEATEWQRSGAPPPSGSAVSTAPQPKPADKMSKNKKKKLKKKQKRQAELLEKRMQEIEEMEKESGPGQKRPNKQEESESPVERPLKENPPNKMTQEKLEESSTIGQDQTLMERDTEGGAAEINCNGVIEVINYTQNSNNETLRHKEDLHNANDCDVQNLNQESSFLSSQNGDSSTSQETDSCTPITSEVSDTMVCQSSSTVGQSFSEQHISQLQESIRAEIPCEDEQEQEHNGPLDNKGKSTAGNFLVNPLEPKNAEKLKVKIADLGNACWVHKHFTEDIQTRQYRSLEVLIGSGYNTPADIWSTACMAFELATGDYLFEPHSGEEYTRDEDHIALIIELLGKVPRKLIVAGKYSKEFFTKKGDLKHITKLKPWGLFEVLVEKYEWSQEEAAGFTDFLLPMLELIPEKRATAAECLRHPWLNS
# Chain of Mitogen-activated protein kinase 11 (Homo sapiens) (Q15759 whole entry): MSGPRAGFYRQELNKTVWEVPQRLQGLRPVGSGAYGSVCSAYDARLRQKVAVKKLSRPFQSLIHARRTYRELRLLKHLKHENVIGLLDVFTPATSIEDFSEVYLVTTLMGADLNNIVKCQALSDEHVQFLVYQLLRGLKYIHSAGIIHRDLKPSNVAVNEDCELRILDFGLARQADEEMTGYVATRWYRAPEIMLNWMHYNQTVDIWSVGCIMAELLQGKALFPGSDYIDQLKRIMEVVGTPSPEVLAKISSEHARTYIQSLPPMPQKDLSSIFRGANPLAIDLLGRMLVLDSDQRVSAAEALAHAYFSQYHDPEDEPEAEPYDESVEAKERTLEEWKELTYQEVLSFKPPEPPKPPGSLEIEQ
# Chain of Phosphatidylinositol 4,5-bisphosphate 3-kinase catalytic subunit alpha isoform (Homo sapiens) (P42336 whole entry, canonical isoform): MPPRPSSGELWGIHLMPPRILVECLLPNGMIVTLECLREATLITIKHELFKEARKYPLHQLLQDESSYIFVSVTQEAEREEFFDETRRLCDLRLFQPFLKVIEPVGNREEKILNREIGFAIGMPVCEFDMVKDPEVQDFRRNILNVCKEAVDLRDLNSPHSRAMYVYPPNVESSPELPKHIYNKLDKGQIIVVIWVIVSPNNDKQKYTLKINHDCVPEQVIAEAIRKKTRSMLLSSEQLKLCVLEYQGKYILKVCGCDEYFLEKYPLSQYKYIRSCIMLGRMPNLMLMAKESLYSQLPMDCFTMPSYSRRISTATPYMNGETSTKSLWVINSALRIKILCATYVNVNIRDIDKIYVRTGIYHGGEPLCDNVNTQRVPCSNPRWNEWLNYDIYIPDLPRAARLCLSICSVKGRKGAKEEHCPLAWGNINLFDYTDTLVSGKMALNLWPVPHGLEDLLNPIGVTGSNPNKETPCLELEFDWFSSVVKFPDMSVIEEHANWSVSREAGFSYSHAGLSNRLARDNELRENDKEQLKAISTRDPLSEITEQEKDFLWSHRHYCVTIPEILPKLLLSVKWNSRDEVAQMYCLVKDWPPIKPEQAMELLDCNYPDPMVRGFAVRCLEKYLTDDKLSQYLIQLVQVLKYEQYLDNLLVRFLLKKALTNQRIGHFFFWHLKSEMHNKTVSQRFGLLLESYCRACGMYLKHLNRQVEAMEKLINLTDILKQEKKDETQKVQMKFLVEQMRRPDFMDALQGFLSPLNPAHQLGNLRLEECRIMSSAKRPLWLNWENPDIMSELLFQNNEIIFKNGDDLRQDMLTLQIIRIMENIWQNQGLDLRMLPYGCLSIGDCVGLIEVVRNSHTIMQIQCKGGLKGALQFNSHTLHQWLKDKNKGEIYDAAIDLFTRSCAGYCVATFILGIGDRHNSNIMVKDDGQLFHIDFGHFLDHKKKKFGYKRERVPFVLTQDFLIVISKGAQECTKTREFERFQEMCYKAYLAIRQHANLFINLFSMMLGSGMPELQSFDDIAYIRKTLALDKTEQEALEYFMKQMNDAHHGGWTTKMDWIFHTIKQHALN
# Chain of Phosphatidylinositol 4-kinase beta (Homo sapiens) (Q9UBF8 2-816 limits assumed): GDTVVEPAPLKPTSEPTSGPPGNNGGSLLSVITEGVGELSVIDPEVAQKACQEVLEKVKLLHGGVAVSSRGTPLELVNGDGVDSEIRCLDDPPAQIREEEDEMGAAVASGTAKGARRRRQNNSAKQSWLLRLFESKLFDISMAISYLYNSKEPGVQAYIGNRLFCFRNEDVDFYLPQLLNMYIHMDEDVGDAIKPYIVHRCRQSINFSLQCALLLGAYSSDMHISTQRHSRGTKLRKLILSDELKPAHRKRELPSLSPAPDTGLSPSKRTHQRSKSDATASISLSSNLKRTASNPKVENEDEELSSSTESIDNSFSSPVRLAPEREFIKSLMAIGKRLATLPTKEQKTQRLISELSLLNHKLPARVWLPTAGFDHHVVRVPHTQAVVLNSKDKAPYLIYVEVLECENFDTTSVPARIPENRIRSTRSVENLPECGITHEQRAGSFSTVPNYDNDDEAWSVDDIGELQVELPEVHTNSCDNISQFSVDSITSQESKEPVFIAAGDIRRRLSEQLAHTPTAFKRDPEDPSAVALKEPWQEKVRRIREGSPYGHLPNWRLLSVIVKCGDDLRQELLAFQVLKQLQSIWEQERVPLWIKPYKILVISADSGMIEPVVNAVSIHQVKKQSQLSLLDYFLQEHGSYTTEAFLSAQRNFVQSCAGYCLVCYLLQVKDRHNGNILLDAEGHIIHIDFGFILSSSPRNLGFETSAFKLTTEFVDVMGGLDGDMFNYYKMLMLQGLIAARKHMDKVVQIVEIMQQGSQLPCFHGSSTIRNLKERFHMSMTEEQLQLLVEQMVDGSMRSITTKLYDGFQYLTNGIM
# Chain of SRSF protein kinase 3 (Homo sapiens) (Q9UPE1 whole entry): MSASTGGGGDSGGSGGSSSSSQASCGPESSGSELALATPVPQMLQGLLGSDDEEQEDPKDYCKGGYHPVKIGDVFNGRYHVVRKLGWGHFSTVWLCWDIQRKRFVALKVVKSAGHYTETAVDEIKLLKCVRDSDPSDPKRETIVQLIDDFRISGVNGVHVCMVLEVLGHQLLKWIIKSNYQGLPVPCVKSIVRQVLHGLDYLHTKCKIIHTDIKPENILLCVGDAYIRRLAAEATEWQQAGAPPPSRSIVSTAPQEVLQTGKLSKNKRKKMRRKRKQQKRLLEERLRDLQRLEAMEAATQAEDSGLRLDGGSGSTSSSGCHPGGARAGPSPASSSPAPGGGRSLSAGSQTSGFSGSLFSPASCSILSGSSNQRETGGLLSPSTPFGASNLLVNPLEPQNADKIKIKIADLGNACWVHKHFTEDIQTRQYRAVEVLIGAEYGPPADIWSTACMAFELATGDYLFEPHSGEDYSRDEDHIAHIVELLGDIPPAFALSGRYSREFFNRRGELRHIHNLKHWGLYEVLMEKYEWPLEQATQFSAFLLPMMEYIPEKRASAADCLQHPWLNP
# Chain of Mitogen-activated protein kinase 14 (Homo sapiens) (Q16539 whole entry): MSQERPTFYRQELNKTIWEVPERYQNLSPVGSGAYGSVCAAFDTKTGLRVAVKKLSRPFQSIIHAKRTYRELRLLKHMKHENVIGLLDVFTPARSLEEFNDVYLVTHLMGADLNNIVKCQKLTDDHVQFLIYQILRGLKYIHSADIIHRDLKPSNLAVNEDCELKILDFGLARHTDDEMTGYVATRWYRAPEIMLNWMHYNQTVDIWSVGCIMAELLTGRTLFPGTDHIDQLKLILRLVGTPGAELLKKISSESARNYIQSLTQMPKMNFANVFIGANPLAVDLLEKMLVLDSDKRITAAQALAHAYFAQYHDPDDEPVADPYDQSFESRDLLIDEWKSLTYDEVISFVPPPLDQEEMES
# Chain of Mitogen-activated protein kinase 3 (Homo sapiens) (P27361 whole entry): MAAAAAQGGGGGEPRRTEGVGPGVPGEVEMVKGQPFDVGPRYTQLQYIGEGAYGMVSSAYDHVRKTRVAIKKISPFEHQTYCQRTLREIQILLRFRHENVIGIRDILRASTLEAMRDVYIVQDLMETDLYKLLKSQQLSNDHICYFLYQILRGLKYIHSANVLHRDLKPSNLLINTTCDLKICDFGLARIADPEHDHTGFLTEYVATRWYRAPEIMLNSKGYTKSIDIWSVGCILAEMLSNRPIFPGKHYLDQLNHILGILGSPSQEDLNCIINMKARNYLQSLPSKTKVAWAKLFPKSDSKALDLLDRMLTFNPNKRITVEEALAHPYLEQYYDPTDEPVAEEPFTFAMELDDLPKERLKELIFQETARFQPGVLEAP
smiles,measurement,setting,value
NC(=O)c1sc(-n2cnc3cc(C(F)(F)F)ccc32)cc1OCc1ccccc1Br,inhibition,[1],0.48%
same,inhibition,[2],-3.47%
same,inhibition,[3],0.48%
same,inhibition,[4],1.34%
same,inhibition,[5],4.04%
same,inhibition,[6],4.23%
same,inhibition,[7],4.66%
same,inhibition,[8],0.44%
same,inhibition,[9],-0.68%
same,inhibition,[10],1.27%
same,inhibition,[11],1.86%
same,inhibition,[12],-1.98%
same,inhibition,[13],-4.1%
same,inhibition,[14],0.07%
same,inhibition,[15],0.07%
same,inhibition,[16],0.65%
same,inhibition,[17],1.77%
same,inhibition,[18],0.77%
same,inhibition,[19],-3.13%
same,inhibition,[20],-0.24%
CCn1c(-c2nonc2N)nc2c(C#CC(C)(C)O)nc(O[C@@H](CN)c3ccccc3)cc21,inhibition,[1],0.99%
same,inhibition,[2],-2%
same,inhibition,[3],-2.07%
same,inhibition,[4],1.44%
same,inhibition,[5],1.33%
same,inhibition,[6],-1.84%
same,inhibition,[7],2.96%
same,inhibition,[8],1.2%
same,inhibition,[9],0.11%
same,inhibition,[10],1.29%
same,inhibition,[11],0.23%
same,inhibition,[12],-0.59%
same,inhibition,[13],-3.25%
same,inhibition,[14],-0.44%
same,inhibition,[15],0.33%
same,inhibition,[16],2.44%
same,inhibition,[17],3.42%
same,inhibition,[18],6.5%
same,inhibition,[19],1.86%
same,inhibition,[20],-1.08%
CCn1c(-c2nonc2N)nc2c(C#CC(C)(C)O)ncc(OCC3CCNCC3)c21,inhibition,[1],6.52%
same,inhibition,[2],-0.11%
same,inhibition,[3],3.41%
same,inhibition,[4],-0.04%
same,inhibition,[5],5.69%
same,inhibition,[6],3.7%
same,inhibition,[7],4.04%
same,inhibition,[8],1.99%
same,inhibition,[9],2.26%
same,inhibition,[10],1.19%
same,inhibition,[11],1.7%
same,inhibition,[12],-0.7%
same,inhibition,[13],1.81%
same,inhibition,[14],1.65%
same,inhibition,[15],19.5%
same,inhibition,[16],-0.08%
same,inhibition,[17],-0.9%
same,inhibition,[18],4.18%
same,inhibition,[19],-3.56%
same,inhibition,[20],0%
COc1cc2c(cc1Nc1nc(Nc3ccsc3C(N)=O)c3cc[nH]c3n1)N(C(=O)CN(C)C)CCC2,inhibition,[1],1.75%
same,inhibition,[2],-1.49%
same,inhibition,[3],-0.38%
same,inhibition,[6],2.67%
same,inhibition,[7],6.9%
same,inhibition,[8],1.18%
same,inhibition,[9],0.18%
same,inhibition,[10],2.28%
same,inhibition,[11],3.18%
same,inhibition,[12],-1.65%
same,inhibition,[13],-0.66%
same,inhibition,[14],-0.16%
same,inhibition,[15],-1%
same,inhibition,[16],0.01%
same,inhibition,[17],-0.22%
same,inhibition,[18],-1.18%
same,inhibition,[19],-3.17%
same,inhibition,[20],1.85%
NS(=O)(=O)c1ccc(N/C=C2\C(=O)Nc3ccc4ncsc4c32)cc1,inhibition,[1],15.3%
same,inhibition,[2],-1.67%
same,inhibition,[3],0.72%
same,inhibition,[4],18.6%
same,inhibition,[5],23.4%
same,inhibition,[6],4.61%
same,inhibition,[7],15%
same,inhibition,[8],4.52%
same,inhibition,[9],4.84%
same,inhibition,[10],2.86%
same,inhibition,[11],5.04%
same,inhibition,[12],-3.49%
same,inhibition,[13],-2.8%
same,inhibition,[14],4.87%
same,inhibition,[15],7.04%
same,inhibition,[16],2.72%
same,inhibition,[17],12.7%
same,inhibition,[18],-2.13%
same,inhibition,[19],1.22%
same,inhibition,[20],0.04%
COc1cccc(-n2ncc3c(N/N=C/c4ccncc4)ncnc32)c1,inhibition,[1],7.65%
same,inhibition,[2],-0.94%
same,inhibition,[3],1.8%
same,inhibition,[4],9.43%
same,inhibition,[5],16.4%
same,inhibition,[6],4.02%
same,inhibition,[7],10.8%
same,inhibition,[8],7.88%
same,inhibition,[9],43.3%
same,inhibition,[10],5.45%
same,inhibition,[11],14.1%
same,inhibition,[12],-1.14%
same,inhibition,[13],4.65%
same,inhibition,[14],3.22%
same,inhibition,[15],7.14%
same,inhibition,[16],2.66%
same,inhibition,[17],10%
same,inhibition,[18],-3.14%
same,inhibition,[19],1.7%
same,inhibition,[20],-0.71%
NS(=O)(=O)c1ccc(-c2ccc3c(NC(=O)C4CC4)n[nH]c3c2)cc1,inhibition,[1],1.36%
same,inhibition,[2],0.31%
same,inhibition,[3],-1.45%
same,inhibition,[4],7.62%
same,inhibition,[5],5.94%
same,inhibition,[6],2.34%
same,inhibition,[7],-1.13%
same,inhibition,[8],3.91%
same,inhibition,[9],5.02%
same,inhibition,[10],0.67%
same,inhibition,[11],0.58%
same,inhibition,[12],-1.31%
same,inhibition,[13],-2.21%
same,inhibition,[14],2.7%
same,inhibition,[15],3.32%
same,inhibition,[16],3.34%
same,inhibition,[17],8.4%
same,inhibition,[18],-0.87%
same,inhibition,[19],-1.58%
same,inhibition,[20],-2.63%

# From ChEMBL document CHEMBL1961873, “Compounds: GSK PKIS; Assays: Nanosyn kinase panel” (2012)
